{"source": "PubChem BioAssay AID1347414", "about": "(National Center for Advancing Translational Sciences (NCATS), 2020)", "note": "Several values for one entry are separate records, joined by “and”; a condition that tells them apart may be missing. Identical values can stand only once. Inconclusive results are not listed. Activity calls are given as the source filed them. Calls follow the shape of the dose curve; as a rule, active = well fitted inhibition curve with a large enough effect; inconclusive = small, poorly fitted or top-dose-only effect; inactive = no such curve, though single readings can be large or run the other way. Potency is read from the fitted curve at half-maximal effect.", "data": [{"test": "qHTS to identify inhibitors of the type 1 interferon - major histocompatibility complex class I in skeletal muscle: Secondary screen by immunofluorescence; also: nearly all actives have a fitted effect of over 70% in size", "settings": "C25cl48 myoblasts, IFN-b induced HLA-ABC immunofluorescence, 24 h; series mostly up to 49.8 µM", "source_text": "Assay Submitter (PI): Travis B. Kinder Ph.D. & James Inglese Ph.D. Assay Development and Screening Technology Laboratory (ADST) National Center for Advancing Translational Sciences (NCATS), Rockville, MD National Institute of Health (NIH), Bethesda, Maryland Idiopathic inflammatory myopathies, collectively referred to as myositis, are a group of rare autoimmune diseases characterized by skeletal muscle inflammation, weakness, and usually accompanied by systemic pathologies of the skin, lungs, or vasculature. Current immunosuppressive therapies and glucocorticoids are often not curative and are accompanied by harsh side effects, especially in children with juvenile myositis. We initiated a drug repurposing and development program to identify more targeted, less toxic therapeutics to treat myositis. Although its cause is not known, muscle from a subset of patients have an abundance of the inflammatory type 1 interferon (IFN) and a down-stream product major histocompatibility complex class I (MHC class I), which are both thought to contribute to damage and weakness. We conducted quantitative high throughput screening (qHTS) on 6,576 compounds (4,679 unique) through a series of cell-based assays to identify those that inhibit the IFN-stimulated expression of MHC class I in muscle precursor cells (myoblasts). The compound identification and evaluation strategy utilized a primary screen with reporter-tagged MHC class I in genome-engineered myoblasts, ATP content counter screen for viability, HLA-ABC immunofluorescence secondary screen, and HLA-B RT-qPCR tertiary screen. To verify activity of compounds identified by qHTS in HLA-B HiBit reporter cells, compounds were assayed by high throughput HLA-ABC immunofluorescence. Briefly, 216 compounds identified from primary and counter screening as inhibitory with minimal cytotoxicity were dispensed into black/clear bottom […] using acoustic dispensing in an 11-point, 1:3 titration with a high final concentration of 50 uM. Normal immortalized human myoblasts C25cl48 were added to the plates with 4.0 ng/ml human IFN-beta for 24 hours, fixed, stained by immunofluorescence for HLA-ABC protein, nuclei, and cell body, and analyzed by laser scanning cytometry as described by Auld et al., 2006. References: Auld DS, Johnson RL, Zhang Y, Veith H, Jadhav A, Yasgar A, Simeonov A, Zheng W, Martinez ED, Westwick JK, Austin CP, Inglese J. 2006. Fluorescent protein-based cellular assays analyzed by laser-scanning microplate cytometry in 1536-well plate format. Methods Enzymol 414:566-89. doi:10.1016/S0076-6879(06)14029-X\nPROTOCOL TABLE (as described by Inglese et al., 2007) SEQUENCE No. (e.g., 1, 2, 3, etc.); […] (e.g., Cells, Incubation, Reagent, etc.); VALUE; DESCRIPTION 0; Compounds; 25 nl; Follow-up compounds dispensed at 25 nl/well with Labcyte Echo 655 acoustic dispenser in triplicate Aurora ChemLib 1536K black/clear bottom, low base, TC 1536-well plates (00019324). Also dispensed 25 nl/well DMSO control, ruxolitinib IFN-b inhibitor control titration, and digitonin cytotoxic control 1a; Cells; 5 uL; Multidrop Combi (Thermo Scientific) to seed 125 cells/well into eight plates in 5 ul/well of iHSKM growth medium (GM) without dexamethasone into columns 1+2. Add metal lids with gas-exchange holes 1b; Cells; 5 uL; Multidrop Combi (Thermo Scientific) to seed 125 cells/well into eight plates in 5 ul/well of iHSKM GM without dexamethasone + 4 ng/ml IFN-b into columns 3 - 48. […]", "values": [{"molecule": "COC(=O)[C@@]12OC[C@]34[C@H]([C@@H](O)[C@@H]1O)[C@@]1(C)CC(=O)C(O)=C(C)[C@@H]1C[C@H]3OC(=O)[C@H](OC(=O)/C=C(\\C)C(C)C)[C@@H]24", "Potency": "36.4 nM (active)"}, {"molecule": "COc1cccc2c1C(=O)c1c(O)c3c(c(O)c1C2=O)C[C@@](O)(C(=O)CO)CC3OC1CC(N2CCOC(OC)C2)C(O)C(C)O1", "note": "(stereo not given in full)", "Potency": "57.6 nM (active)"}, {"molecule": "Cc1[nH]nc2ccc(-c3cncc(OC[C@@H](N)Cc4c[nH]c5ccccc45)c3)cc12", "Potency": "230 nM (active)"}, {"molecule": "C/C1=C/C[C@@H](/C(C)=C/c2csc(C)n2)OC(=O)C[C@H](O)C(C)(C)C(=O)[C@H](C)[C@@H](O)[C@@H](C)CCC1", "Potency": "inactive"}, {"molecule": "CC1=C(O)C(=O)C=C2C1=CC=C1[C@@]2(C)CC[C@@]2(C)[C@@H]3C[C@](C)(C(=O)O)CC[C@]3(C)CC[C@]12C", "Potency": "1150 nM (active)"}, {"molecule": "O=[N+]([O-])/C=C/c1ccc2c(c1)OCO2", "Potency": "18200 nM (active)"}, {"molecule": "CC(=O)OC[C@H]1O[C@@H]([S-])[C@H](OC(C)=O)[C@@H](OC(C)=O)[C@@H]1OC(C)=O.CC[PH+](CC)CC.[Au]", "Potency": "576 nM (active)"}, {"molecule": "CC(C)[C@]12O[C@H]1[C@@H]1O[C@]13[C@]1(O[C@H]1C[C@H]1C4=C(CC[C@@]13C)C(=O)OC4)[C@@H]2O", "Potency": "91.4 nM (active)"}, {"molecule": "COC(=O)[C@]12CCC(C)(C)C[C@H]1[C@H]1C(=O)C=C3[C@@]4(C)C=C(C#N)C(=O)C(C)(C)[C@@H]4CC[C@@]3(C)[C@]1(C)CC2", "Potency": "3640 nM (active)"}, {"molecule": "CC(C)[C@]12O[C@H]1[C@@H]1O[C@@]13[C@@]1(C)CCC4=C(COC4=O)[C@@H]1C[C@@H]1O[C@@]13C2=O", "Potency": "162 nM (active)"}, {"molecule": "C[C@@H]1O[C@@H](O[C@H]2C[C@@H](O)[C@]3(CO)[C@H]4[C@H](O)C[C@]5(C)[C@@H](C6=CC(=O)OC6)CC[C@]5(O)[C@@H]4CC[C@]3(O)C2)[C@H](O)[C@H](O)[C@H]1O", "Potency": "64.7 nM (active)"}, {"molecule": "C[C@@H]1O[C@@H](O[C@@H]2C=C3CC[C@@H]4[C@H](CC[C@]5(C)[C@@H](c6ccc(=O)oc6)CC[C@]45O)[C@@]3(C)CC2)[C@H](O)[C@H](O)[C@H]1O", "Potency": "36.4 nM (active)"}, {"molecule": "Cc1sc2c(c1C)C(c1ccc(Cl)cc1)=N[C@@H](CC(N)=O)c1nnc(C)n1-2", "Potency": "162 nM (active)"}, {"molecule": "CC(C)(C)c1cc(C=C(C#N)C#N)cc(C(C)(C)C)c1O", "Potency": "inactive"}, {"molecule": "CC[C@@]1(O)C(=O)OCc2c1cc1n(c2=O)Cc2cc3ccccc3nc2-1", "Potency": "1.62 µM (active) and 2.05 µM (active)"}, {"molecule": "CC1(C)CC[C@]2(NC(=O)C(C)(F)F)CC[C@]3(C)[C@H](C(=O)C=C4[C@@]5(C)C=C(C#N)C(=O)C(C)(C)[C@@H]5CC[C@]43C)[C@@H]2C1", "Potency": "3240 nM (active)"}, {"molecule": "O=c1[nH]c2ccc(Cl)cc2c(N[C@@H]2CN3CCC2CC3)c1-c1nc2ccccc2[nH]1", "Potency": "1620 nM (active)"}, {"molecule": "Cc1[nH]ncc1-c1cc2nc([C@@H]3CC4CCN3CC4)[nH]c(=O)c2s1", "Potency": "3640 nM (active)"}, {"molecule": "O=C1/C(=C\\c2ccccc2)C[C@@]2(O)[C@H]3Cc4ccc(O)c5c4[C@@]2(CCN3CC2CC2)[C@H]1O5", "Potency": "2290 nM (active)"}, {"molecule": "C/C(=C\\c1csc(C)n1)[C@@H]1C[C@@H]2O[C@]2(C)CCC[C@H](C)[C@H](O)[C@@H](C)C(=O)C(C)(C)[C@@H](O)CC(=O)O1", "Potency": "inactive"}]}]}
